# Laboratory results from PubChem BioAssay AID1259416 (Broad Institute, 2018).
# Values joined by “and” are separate entries in the source; they are usually repeats but may differ in a detail not shown here. Equal values may be shown once. Among all 69,000 compounds or so, about 2,600 (3.8%) were called active. The sample holds actives, similar compounds and a random draw of the others, so the mix is not that of the screen. Cut-off read from the data, not from the text of the source: active = activity change below about -70% (passing the limit was not always enough); inconclusive = no clear call, values can overlap the other calls. The source holds several records for some structures; these can differ, active in one and inactive in another.
# Test: T. gondii growth inhibition with IFN-gamma, primary screen, cell-based (AID 1259416);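 note: host cells are HeLa cells infected with Toxoplasma gondii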
# Conditions: Toxoplasma gondii growth in IFN-gamma-treated host cells; stronger effect = lower value; concentration not given here
row,Compound,"activity change, negative = inhibition"
1,COc1ccccc1C(=O)NCCc1csc(-c2ccc(Cl)cc2)n1,-74% (active)
2,O=C(CCc1nc(-c2ccccn2)no1)N1CCC(CCc2ccccc2F)CC1,18.8% (inactive)
3,Cc1ccccc1-c1nc(Cn2nnc(C(=O)Nc3c(C)cccc3C)c2C)c(C)o1,-38.6% (inactive)
4,CC1(C)CC(=O)c2cnc3cc(-c4ccccc4)nn3c2C1,-86.8% (active)
5,CC(C)NC(=O)COc1cccc(-c2nc(Nc3ccc4[nH]ncc4c3)c3ccccc3n2)c1,-76.1% (active)
6,O=C1N[C@H](c2ccccc2)COCc2cn(nn2)CC[C@H]1Cc1cccc(Cl)c1,-2.88% (inactive)
7,Cc1nc(C)c(S(=O)(=O)NC(CCN2CCOCC2)c2ccccc2)s1 (configuration not stated),12.7% (inactive)
8,C[C@@H]1CN([C@@H](C)CO)C(=O)c2cc(NS(=O)(=O)c3ccccc3)ccc2O[C@@H](C)CCCCO[C@H]1CN(C)C(=O)C1CCCCC1,-14.8% (inactive)
9,CC(C)Cc1cc(C(=O)N2CCCC3(CN(C)C(=O)O3)C2)on1 (configuration not stated),3.84% (inactive)
10,CN(C)C1CCN(C(=O)c2ccnn2-c2ccc3ccc(-c4ccccc4)cn23)CC1,-101% (active)
11,O=C(O)CC1(CC(=O)Nc2ccc(N3CCCCC3)cc2)CCCCC1,96.8% (inactive)
12,Cc1cccc(Cl)c1NC(=O)N1CCN(CC(C)C)C(=O)C1C (configuration not stated),-2.03% (inactive)
13,COc1ccc(Cl)cc1S(=O)(=O)N1CCC(c2nc(C(=O)N(C)C)c(C)o2)CC1,-56% (inactive)
14,NCC(=O)CCC(=O)OCc1ccccc1,9.17% (inactive)
15,Cc1nn(C)c(C)c1CCC(=O)N[C@H]1CCC(=O)NC1c1cccnc1 (some centres not stated),85.1% (inactive)
16,COCCCNC(=O)c1nc(Nc2ccc(F)cc2)c2ccccc2n1,-29% (inactive)
17,C[C@H]1O[C@@H](O[C@H]2[C@@H](O)C[C@H](O[C@H]3[C@@H](O)C[C@H](O[C@H]4CC[C@]5(C)C6C[C@@H](O)[C@]7(C)[C@@H](C8=CC(=O)OC8)CC[C@]7(O)C6CC[C@@H]5C4)O[C@@H]3C)O[C@@H]2C)C[C@H](O)[C@@H]1O (some centres not stated),-64.8% (inactive) and -73.6% (active)
18,C[C@@H]1CN([C@H](C)CO)C(=O)c2cc(NS(=O)(=O)c3ccccc3)ccc2O[C@@H](C)CCCCO[C@H]1CN(C)C(=O)C1CCCCC1,-116% (active)
19,O=C(Nc1ccc(OCc2ccccc2)cc1)OCC1CN(Cc2ccccc2)CCO1 (configuration not stated),-88.7% (active)

row,Compound,"activity change, negative = inhibition"
1,Cc1nc(SCC(=O)Nc2cccc(C(F)(F)F)c2)oc1C,21% (inactive)
2,Cc1ccc(C(=O)Nc2ccc(Oc3ccc(C(C)(C)C)cc3)nc2)cc1,-31.5% (inactive)
3,CN1C[C@@H]2C3(CCN(C(=O)Nc4ccccc4)CC3)CC[C@@]2(C(=O)N2CCCC2)C1,6.69% (inactive)
4,CCN1CCN(c2nc(-c3ccc(OC)cc3)nc3ccccc23)CC1,-47.8% (inactive)
5,CC(C)(O)CC[C@@H](O)[C@](C)(O)[C@@H]1CC[C@@]2(O)C3=CC(=O)[C@@H]4C[C@@H](O)[C@@H](O)C[C@]4(C)[C@@H]3CC[C@]12C,12.2% (inactive)
6,CN1CCN([C@H]2CN(Cc3ncc[nH]3)C[C@@H]2O)CC1,28% (inactive)
7,Cc1ccc(C(=O)Nc2ccc(-c3nc(-c4ccc(C)cc4)co3)cc2)cc1,42.6% (inactive)
8,O=C(Nc1cccc(N2CCCCS2(=O)=O)c1)c1ccc(-n2cccn2)nc1,6.32% (inactive)
9,Cc1ccc(-c2ccccc2-n2cnnc2)o1,-6.57% (inactive)
10,CCc1cnc(N2[C@H](C#N)[C@H](c3ccccc3-c3ccccc3C)[C@H]2CO)s1,18.5% (inactive)
11,O=C(Cc1ccccn1)N1[C@@H]2CNc3ccccc3[C@@H]2[C@@H]1CO,1.07% (inactive)
12,Cc1ccc2[nH]c3c(c2c1)CCNC31C(=O)N(C)c2ccc(Br)cc21 (configuration not stated),1.48% (inactive)
13,CN1CC[C@H](c2c(O)cc(O)c3c(=O)cc(-c4ccccc4Cl)oc23)[C@H](O)C1,-76.7% (active)
14,Cc1nc([C@@H]2C[C@H]3CCN(Cc4sccc4C)C[C@@H]3O2)no1,95.8% (inactive)
15,CCN1C(=O)[C@H]2CN(c3ncccn3)C[C@@H]2C12CCN(S(=O)(=O)CC(C)C)CC2,-13.4% (inactive)
16,Cc1nn(C)cc1-c1c(-c2ccccc2)ncn1CCNC(=O)c1ccncc1,-3.05% (inactive)
17,COCc1ncn2c1CN(C(=O)c1cnc(C)cn1)CCC2,16.2% (inactive)
18,CC(=O)N1CC2(CCN(C(=O)C3CCNCC3)CC2)CC1C(=O)O (configuration not stated),-40.5% (inactive)
19,CCc1cc(CN2CCCC2c2nc3ccc(C)cc3[nH]2)on1 (configuration not stated),9.45% (inactive)

row,Compound,"activity change, negative = inhibition"
1,Cc1cccc(-c2[nH]n3c(=O)cc(C(C)n4cnc5ccccc5c4=O)nc3c2C)c1 (configuration not stated),-29.3% (inactive)
2,CCCNS(=O)(=O)c1ccc(CCC(=O)N2CCCC2)cc1,-8.43% (inactive)
3,COc1ccc2c3c(n(C)c2c1)[C@@H](CO)N(C)CC31CN(S(=O)(=O)c2cccs2)C1,36% (inactive)
4,Cc1ccc2cc(CN(c3ccc(C)c(C)c3)S(C)(=O)=O)c(=O)[nH]c2c1,-50.6% (inactive)
5,CC(C)CN1CCS(=O)(=O)[C@H]2CCN(S(=O)(=O)N(C)C)CC[C@@H]21,-5.98% (inactive)
6,CCN1CCN(c2ncnc3sc(C(=O)NCCc4c[nH]c5ccc(Cl)cc45)c(C)c23)CC1,-83.1% (active)
7,COc1ccc(S(=O)(=O)CCNS(=O)(=O)N2CCCC(C)C2)cc1 (configuration not stated),2.67% (inactive)
8,Cc1c(C(=O)N2CCC3(CC2)CC(O)(c2nccs2)CO3)oc2ccccc12 (configuration not stated),-14.2% (inactive)
9,O=C(Nc1ccccc1N1CCOCC1)NC1CCN(C(=O)OCc2ccccc2)CC1,-86.9% (active)
10,CC(C)(C)c1ccc(C(=O)NC(=S)Nc2ccc(N3CCCCC3)cc2)cc1,-87.8% (active)
11,CCCCc1ncc(CN2CCN(c3ccccc3OC)CC2C)[nH]1 (configuration not stated),-2.06% (inactive)
12,C[C@H]1CN([C@@H](C)CO)C(=O)c2ccccc2-c2ccccc2CO[C@H]1CN(C)C(=O)Nc1ccc(-c2ccccc2)cc1,-62.1% (inactive)
13,Cc1ccc(Nc2nc(C(=O)Nc3ccc(Cl)cc3F)nc3ccccc23)cc1,4.67% (inactive)
14,CCOc1cccc(C2c3[nH]c4ccccc4c3CCN2C(=O)c2ccccc2)c1 (configuration not stated),-34.3% (inactive)
15,O=C(Nc1cnc2n1CCCC2)c1ccccc1-n1cncn1,-1.83% (inactive)
16,N#Cc1ccc(-c2ccc([C@@H]3[C@@H](CO)N4C(=O)CNC[C@H]34)cc2)cc1,-24.8% (inactive)
17,C[C@@H]1CCCCO[C@H](CN(C)Cc2ccc3c(c2)OCO3)[C@H](C)CN([C@@H](C)CO)C(=O)c2cc(NS(=O)(=O)c3cn(C)cn3)ccc2O1,11.5% (inactive)
18,O=C(Cc1ccc(F)cc1)N1CC[C@@H](O)[C@@H]1Cc1ccccc1,-30.4% (inactive)
19,Cc1ccc(C(=O)N2CC[C@H]3[C@@H]2CCN3c2nncs2)o1,17.4% (inactive)
